Source: PubChem (several laboratories)
In the library only some 32% were active in any assay of this set; here they are far more common.
PostGolgi ctrl: inhibits growth of the yeast control strain; efflux-deficient yeast background strain, growth absorbance A615, 16 h; inhibition, % at 10 µM; actives 5% (n = 98,000); AID 738
CYP2C19 activ: cytochrome P450 2C19 (human) activation; P33261; recombinant CYP2C19, luciferin-H EGE luminescence; stronger effect = higher value; 0 = fully inhibited enzyme, 1 = untreated enzyme; activation factor at 5 µM; 96,000 tested, under 10 active; AID 1025;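 active = activation factor of at least 2 at 5 µM in the primary screen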;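 also: 0 = wells with 2.5 mM tranylcypromine and 1 = vehicle-only wells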
Target sequence (P33261 whole entry, looked up): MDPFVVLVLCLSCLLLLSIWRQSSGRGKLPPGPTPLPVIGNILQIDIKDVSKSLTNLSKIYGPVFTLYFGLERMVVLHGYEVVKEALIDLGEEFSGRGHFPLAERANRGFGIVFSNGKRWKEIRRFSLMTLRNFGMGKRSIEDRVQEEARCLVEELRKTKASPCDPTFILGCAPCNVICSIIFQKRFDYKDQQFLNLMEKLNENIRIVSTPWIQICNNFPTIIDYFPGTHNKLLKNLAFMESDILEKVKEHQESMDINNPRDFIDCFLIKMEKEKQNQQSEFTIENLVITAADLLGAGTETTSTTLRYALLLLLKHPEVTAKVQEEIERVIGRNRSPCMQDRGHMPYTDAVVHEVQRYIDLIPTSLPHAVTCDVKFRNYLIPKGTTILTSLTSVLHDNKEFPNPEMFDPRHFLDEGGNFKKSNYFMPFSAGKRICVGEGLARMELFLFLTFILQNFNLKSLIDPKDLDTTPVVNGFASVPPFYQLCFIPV
CYP2C19 inhib: inhibitors of human CYP2C19 | P33261 | CYP2C19 Supersomes, luciferin-H EGE luminescence, 30 min | inhibition, % at 5 µM | actives 21% (n = 96,000);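 active = CYP2C19 inhibition above a set limit at 5 µM in the primary screen, cut at about 50% in these data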;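 also: plate controls were negative control wells for no effect and 2.5 mM tranylcypromine positive control for full effect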
PostGolgi yeast: growth inhibition of a yeast mutant, post-Golgi transport screen. inhibition, % at 10 µM. AID 739. post-Golgi transport phenotypic cell assay. actives 0.9% (n = 98,000);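 also: yeast cells grown in 1536-well plates; yeast grown about 18 h at 30C before absorbance read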
CYP2C9 inhib: blocks human cytochrome P450 2C9; P11712; CYP2C9 Supersomes, luciferin-H conversion, luminescence; inhibition, % at 5 µM; actives 20% (n = 96,000); AID 777;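 active = blocking of liver enzyme CYP2C9 beyond about 50% at 5 µM, limit read from the data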
CYP2C9 activ: increases human cytochrome P450 2C9 activity; recombinant CYP2C9, luciferin-H conversion, luminescence; stronger effect = higher value; factor 1 = untreated enzyme, 0 = blocked; activation factor at 5 µM; actives 1.4% (n = 96,000); AID 1024;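 active = activation factor of 2 or more for CYP2C9 at a 5 µM dose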;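 also: 0 = sulfaphenazole-blocked wells and 1 = vehicle-only wells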
* marks the source's active call; other numbers are inactive results; x = not tested or not shown. Rule as the data show it, unless noted: active = inhibition above about 30%; inactive = the rest.

SMILES	PostGolgi ctrl	CYP2C19 activ	CYP2C19 inhib	PostGolgi yeast	CYP2C9 inhib	CYP2C9 activ
CCOC(=O)c1nnc(-c2ccccc2)nc1Sc1c(Cl)cccc1Cl	15.4	0.8	23.0	-0.8	57.8*	0.4
COc1ccc(C(C)NC(=O)c2ccccc2)cc1 (configuration not stated)	-1.6	0.3	75.0*	7.5	5.2	0.9
COC(=O)C1=NN(c2ccccc2)C2(S1)SC(C(C)=O)=C(C)N2c1ccccc1 (configuration not stated)	20.0	0.8	23.5	9.1	58.1*	0.4
Nc1c(-c2cccs2)cnn1-c1nc(-c2ccc(F)cc2)cs1	-3.4	1	4.0	-10.7	6.6	0.9
c1ccc2[nH]c(SN3CCOCC3)nc2c1	25.6	1.2	-16.6	9.9	-11.5	1.1
O=C(NCc1ccco1)c1cccn2c(=O)c3cc4ccccc4cc3nc12	11.8	0.9	11.3	-14.9	42.5	0.6
O=C(N1CCN=C1SCc1cccnc1)C12CC3CC(CC(C3)C1)C2	5.0	0.2	82.7*	-3.7	8.7	0.9
CN1CCC(=NNC(=O)C(=O)NC2CCCC2)CC1	8.6	1	-3.2	-0.7	-7.7	1.1
CCOC(=O)c1c(C)nc2sc(C(=O)Nc3ccc(OC)cc3)c(N)c2c1-c1ccc(OC)cc1	14.8	0.2	81.3*	-3.8	85.1*	0.1
Cc1cccc(NC(=O)CC2NC3CCCCC3NC2=O)c1 (configuration not stated)	-4.3	0.8	16.3	13.3	-2.5	1
CCCc1[nH]nc2c1C(c1cc(OC)cc(OC)c1)C(C#N)=C(N)O2 (configuration not stated)	-4.4	0.7	34.1	10.2	31.4	0.7
O=C(COc1ncnc2c(Cl)cc(Cl)cc12)NCCC1=CCCCC1	13.4	0.6	39.3	-5.7	16.8	0.8
COc1ccc(Cl)cc1N1C(=O)C2CCCN2C1c1sccc1C (configuration not stated)	6.1	0.6	40.9	11.4	-65.2	1.7
COc1ccc(-n2c(Cc3cccn3C)nnc2SCC(=O)Nc2cccc(NC(C)=O)c2)cc1	-2.5	0.9	13.2	6.3	19.0	0.8
COc1ccc(C(=O)Nc2ccc(N3CCOCC3)cc2)cc1OC	-0.5	0.4	58.5*	-0.3	19.0	0.8
NC(=O)C1CC(=O)N(Cc2ccc3c(c2)OCO3)C(=Nc2ccccc2)S1 (configuration not stated)	3.8	0	95.9*	-3.0	51.7*	0.5
O=C1c2ccccc2C(O)N1Cc1ccc2c(c1)OCO2 (configuration not stated)	3.4	0.2	82.8*	-1.4	3.3	1
Cc1cc(NC(=O)c2noc3c2CCc2ccccc2-3)n(-c2ccccc2)n1	-1.5	1	-1.1	-1.2	4.1	1
Cc1ccc(CNC(=O)Cn2cccc2C(=O)c2ccccc2)cc1	-4.3	0.8	19.0	26.8	-52.4	1.5
COCc1nc2ccccc2n1CCCOc1ccccc1	2.7	0	97.3*	0.9	77.7*	0.2
Cc1cc(NC(=O)CCC(=O)N(C2CC2)C2(C(=O)NC3CCCC3)CCC(C)CC2)no1 (configuration not stated)	18.3	0.4	58.6*	1.0	71.2*	0.3
COc1cc2c(cc1OC)C(c1ccccc1)N(C(=O)c1ccco1)CC2 (configuration not stated)	28.1	0.1	94.4*	-0.3	81.7*	0.2
CCN1CCC(C(=O)NC2CCCC2)(N(Cc2cccs2)C(=O)Cn2nnc3ccccc32)CC1	x	1	-3.6	x	-13.8	1.1
CCOC(=O)c1c(NC(=O)CSc2nnc(-c3ccccc3)o2)sc(C(C)=O)c1C	9.5	0.6	38.5	4.2	75.3*	0.2
CCCn1c2c(c(O)c(C(=O)Nc3ncccc3C)c1=O)CCCC2	43.4*	0.9	6.3	-2.1	35.3	0.6
SMILES	PostGolgi ctrl	CYP2C19 activ	CYP2C19 inhib	PostGolgi yeast	CYP2C9 inhib	CYP2C9 activ
CCCCNC(=O)C1CC(c2ccccc2[N+](=O)[O-])=NO1 (configuration not stated)	22.1	0.7	35.0	12.5	-85.8	1.9
CCN(CC)c1ccc(C2N(C(=O)N3CCOCC3)CCN2S(=O)(=O)c2ccc(C)cc2)cc1 (configuration not stated)	0.5	0.7	26.1	5.7	43.5	0.6
CCC1CCCCN1C(=O)c1c[nH]c2ccc(S(=O)(=O)N(C)c3ccc(Cl)cc3)cc2c1=O (configuration not stated)	4.8	0.3	74.1*	17.2	83.2*	0.2
O=C(c1ccco1)N1CCN(C(=O)c2nn3cccnc3c2Cl)CC1	3.9	1.1	-5.2	0.1	-5.3	1.1
COc1ccc(-c2nn(-c3ccccc3)cc2C(=O)n2nnc3ccccc32)cc1	-8.0	0.9	7.5	-4.9	-21.6	1.2
COc1cccc(C2=CC(c3cccs3)n3nnnc3N2)c1 (configuration not stated)	10.0	0.6	38.1	-6.4	40.1	0.6
CCC(=O)Nc1ccc(C(=O)OCC(=O)c2ccc(C)c([N+](=O)[O-])c2)cc1	9.1	1.1	-7.3	-11.2	-20.4	1.2
Cc1ccc(Cn2nnc3c(=O)[nH]c(C4CCN(C(=O)c5cccs5)CC4)nc32)cc1	2.1	0.5	45.3	0.5	72.4*	0.3
N#CC1=C(N)N2C(=C(C#N)C13CCN(Cc1ccccc1)CC3)Nc1ccccc12	30.2*	0.8	17.7	-20.1	37.5	0.6
COc1ccc(-c2nc(CS(=O)CC(=O)N3CCCC3)c(C)o2)cc1 (configuration not stated)	22.6	0.8	21.3	2.0	70.6*	0.3
Cc1ccc(C(=O)Oc2ccccc2N2C(=O)C3CCC(C)CC3C2=O)cc1 (configuration not stated)	22.2	0.5	54.5*	-5.2	58.1*	0.4
N#Cc1nc(COc2cccc(Cl)c2)oc1N1CCCC1	27.9	0	98.3*	17.0	18.5	0.8
CCOC(=O)c1cnn(-c2ccccc2)c1NC(=O)c1ccccc1C	-8.0	0.8	15.7	-6.2	-5.2	1.1
Cc1noc(C)c1COC(=O)c1ccc2c(c1)OCCO2	28.2	x	x	-5.9	x	x
Cc1cc(C)cc(NC(=S)NCC2CCCO2)c1 (configuration not stated)	1.4	0.8	15.0	3.9	-114.6	2.1*
COc1ccc(S(=O)(=O)Nc2cc(C(=O)NC(C)C)ccc2N2CCOCC2)cc1	2.6	0.5	54.1*	0.7	58.5*	0.4
O=C(Nc1ccccc1)OC1C2CCC1C(N1CCCCC1)CC2 (configuration not stated)	-6.5	0.8	18.2	-6.9	12.6	0.9
COc1cccc(N2C(=O)CC(N3CCC(C(N)=O)(N4CCCCC4)CC3)C2=O)c1 (configuration not stated)	6.6	x	x	-1.4	x	x
Cc1ccc(S(=O)(=O)C(C#N)c2nc3ccccc3nc2N2CCCCC2)cc1 (configuration not stated)	x	0.8	17.3	x	7.3	0.9
Cc1cc(C)c2c(-n3cccc3)c(NC(=O)OC(C)C)sc2n1	26.1	0.9	13.2	14.9	37.2	0.6
CCOC(=O)c1[nH]c2ccc(OC)cc2c1NC(=O)CCN1CCCC(C)C1 (configuration not stated)	1.9	1.1	-7.6	-1.6	-2.5	1
CN(CCNC(=O)C1CCN(S(=O)(=O)N2CCOCC2)CC1)CCc1ccccc1	9.3	1	-1.2	-3.3	7.6	0.9
O=C(NCCN1CCCC1)c1cc(-c2ccncc2)nc2ccc(S(=O)(=O)N3CCOCC3)cc12	-1.6	0.6	40.0	15.1	32.0	0.7
Cc1ccc(C)c(NC(=O)CSc2n[nH]c(-c3ccncc3)n2)c1	0.3	0.3	66.1*	-1.3	95.8*	0
CCOCCOC(=O)C1=C(C)Nc2ccc(C)cc2S1	-11.8	0.1	91.2*	-5.0	71.2*	0.3
